# In PubChem BioAssay (NCI):
# About 79,000 compounds went through this panel and 15% of them were active in at least one assay; those are over-represented in the sample as a whole. Values without a mark were called inactive. The source made the active and inactive calls. Rule as the data show it: active = growth inhibition above about 70%; inactive = the rest.
# Key:
# [1] = NCI Yeast Anticancer Drug Screen. Data for the rad50 strain (AID 155);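 also: 0% = growth of vehicle-only cultures of the same strain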; details: S. cerevisiae rad50 strain growth inhibition, active compounds read high
# In short: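 Inhibition values express reduced yeast growth in compound-treated cultures relative to vehicle-treated controls.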
# [2] = NCI Yeast Anticancer Drug Screen. Data for the mec2-1 strain (AID 157); details: S. cerevisiae mec2-1 strain, active compounds read high
# In short: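 Using mec2-1 yeast: add compound, measure growth, express inhibition versus vehicle-treated cultures.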
# [3] = NCI Yeast Anticancer Drug Screen. Data for the sgs1 mgt1 strain (AID 161);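 also: 0% = growth of cultures given vehicle only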; details: S. cerevisiae sgs1 mgt1 strain, active compounds read high
# In short: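 Yeast cells carrying a defined DNA-repair defect were exposed to test compounds. Growth inhibition was measured relative to vehicle-treated controls.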
# [4] = NCI Yeast Anticancer Drug Screen. Data for the cln2 rad14 strain (AID 165);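 also: 0% = growth equal to vehicle treated cultures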; details: S. cerevisiae cln2 rad14 strain, active compounds read high
# In short: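 Yeast strain cln2 rad14, bearing defects in cell cycle control and DNA repair, serves as the test system; values reflect growth inhibition compared with vehicle.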
# [5] = NCI Yeast Anticancer Drug Screen. Data for the bub3 strain (AID 167); details: S. cerevisiae bub3 mutant strain, active compounds read high
# In short: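 Steps: expose the mutant yeast strain to compound; grow alongside vehicle-treated cultures; measure growth; express inhibition against the vehicle cultures.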
# [6] = NCI Yeast Anticancer Drug Screen. Data for the mlh1 rad18 strain (AID 175); details: S. cerevisiae mlh1 rad18 strain growth inhibition, active compounds read high
# In short: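 Steps: expose repair-defective yeast to compound; measure growth; express inhibition against vehicle-treated controls.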
# [7] = at 5.0 µM (retest, dose inferred, filed as 0.5)
# [8] = at 50.0 µM (retest, dose inferred, filed as 5.0)
SMILES,"growth inhibition [1, 7]","growth inhibition [1, 8]",growth inhibition ([1]; at 50.0 µM),"growth inhibition [2, 7]","growth inhibition [2, 8]",growth inhibition ([2]; at 50.0 µM),"growth inhibition [3, 7]","growth inhibition [3, 8]",growth inhibition ([3]; at 50.0 µM),"growth inhibition [4, 7]","growth inhibition [4, 8]",growth inhibition ([4]; at 50.0 µM),"growth inhibition [5, 7]","growth inhibition [5, 8]",growth inhibition ([5]; at 50.0 µM),"growth inhibition [6, 7]","growth inhibition [6, 8]",growth inhibition ([6]; at 50.0 µM)
CCCCC(O)(c1ccc2nc(NC(=O)OC)[nH]c2c1)c1cccs1 (stereo unspecified),-7%,58%,7.8%,-4%,62%,74.8% (active),-4%,69%,49.5%,-15%,10%,36%,-8%,41%,35.5%,-5%,62%,94.5% (active)
CCc1cccc(CC)c1NC(=S)N/C=C(\C#N)C(=O)c1ccc2ccccc2c1,7%,14%,44.8%,-2%,6%,38.5%,0%,13%,61.4%,-23%,5%,6.85%,3%,7%,59.1%,-2%,5%,67.2%
COC([C@@H](OC(=O)c1ccccc1)[C@H](OC(=O)c1ccccc1)C(O)COC(=O)c1ccccc1)n1cc(C)c(=O)[nH]c1=O (stereo partly specified),-8%,26%,17.1%,-8%,18%,49.5%,4%,33%,65.5%,8%,57%,53.5%,-19%,28%,71.8% (active),-3%,69%,67.3%
Cc1[nH]c(=O)[nH]c(=S)c1C(=O)NC1C2CCCCC2NC2CCCCC21 (stereo unspecified),67%,96% (active),75.5% (active),49%,97% (active),83.3% (active),49%,97% (active),76.4% (active),74% (active),98% (active),85% (active),48%,97% (active),77.8% (active),46%,96% (active),71.9% (active)
Cc1c2ccnc(-c3ccc(F)cc3)c2cc2c1[nH]c1ccccc12,-3%,1%,-0.35%,-14%,15%,-14.4%,-26%,48%,65.8%,7%,17%,-35.9%,-2%,1%,-17.1%,-3%,11%,-5.15%
CCOc1ccccc1NC1=C(Cl)C(=O)c2ccccc2C1=O,99% (active),97% (active),23.9%,99% (active),98% (active),97.9% (active),100% (active),98% (active),98% (active),99% (active),98% (active),97% (active),99% (active),97% (active),97.8% (active),99% (active),97% (active),96.1% (active)
O=C(O)/C(=C/c1ccc(Cl)cc1)c1ccccc1,-5%,23%,4.7%,-7%,23%,44.5%,-3%,27%,10.6%,-10%,39%,90.7% (active),-8%,17%,9.95%,-5%,45%,39.6%
CS(C)=O.[Cl-].[Cl-].[NH-]CC(O)CN(Cc1ccccc1)CC(O)CN.[Pt] (stereo unspecified),-15%,4%,31.9%,18%,20%,1%,2%,18%,17.7%,39%,14%,-6.25%,-19%,-11%,-5.7%,-13%,-4%,7.75%
CCCCN1C(=O)C(=O)N(c2ccccc2)C1=O,-6%,5%,18.2%,-7%,12%,32.9%,-14%,1%,8.65%,-29%,-17%,73.8% (active),-21%,11%,1.55%,-5%,15%,16.9%
COc1ccc2c(C)c(N=C=S)c(=O)oc2c1,35%,79% (active),60.2%,13%,78% (active),69%,34%,81% (active),48%,6%,33%,1.75%,29%,87% (active),89% (active),42%,89% (active),74.7% (active)
O=C1C=CC(=O)N1c1ccc(-c2nc3ccccc3o2)cc1,66%,92% (active),86.2% (active),70% (active),91% (active),88.9% (active),100% (active),96% (active),91.5% (active),81% (active),96% (active),88% (active),100% (active),87% (active),88.5% (active),82% (active),90% (active),90% (active)
Cc1ccc(C)c(S(=O)(=O)Nc2c([N+](=O)[O-])cc([N+](=O)[O-])c3ccccc23)c1,30%,35%,85.7% (active),30%,40%,86.6% (active),47%,29%,87.5% (active),32%,54%,86% (active),20%,30%,79.8% (active),34%,59%,83.6% (active)
CC(=O)O/C=C1\c2ccccc2CCC1c1ccc2ccccc2c1 (stereo unspecified),7%,-5%,-4.45%,-4%,-13%,-23.9%,1%,11%,0.3%,-19%,-22%,1.45%,5%,4%,27.9%,9%,9%,-0.15%
COc1ccc2c(c1)CCn1c(C)c(COC(=O)NC(C)C)c(COC(=O)NC(C)C)c1-2,17%,98% (active),88.7% (active),0%,98% (active),92.3% (active),33%,98% (active),89.2% (active),10%,97% (active),90.3% (active),15%,98% (active),88.7% (active),17%,98% (active),87.7% (active)
Cc1ccc(O)c(C(c2cc(C)ccc2O)c2ccccc2Cl)c1,96% (active),99% (active),98.2% (active),95% (active),99% (active),99.5% (active),91% (active),99% (active),99.2% (active),98% (active),99% (active),98.6% (active),85% (active),99% (active),98.5% (active),97% (active),95% (active),99% (active)
CC1=NN(c2ccccc2)C(=O)C12[C@H](c1ccccc1)C2(C#N)C#N (stereo partly specified),34%,92% (active),84% (active),37%,78% (active),54%,46%,96% (active),87.3% (active),25%,74% (active),66.4%,41%,81% (active),77.6% (active),41%,87% (active),75.8% (active)
O=c1nc(N2CCCC2)nc(N2CCCC2)s1,-16%,-8%,-11.4%,4%,-14%,0.8%,-1%,-11%,-9.25%,14%,-5%,-38.6%,-7%,-10%,-4.15%,14%,-1%,7.45%
